Source: PubChem BioAssay
Only some compounds are listed: those with a hit (about 12% of all), similar ones and a draw of the others.
JMJD2A Tudor: blocks the human JMJD2A Tudor domain; O75164; AlphaScreen JMJD2A-Tudor / H3K4me3 peptide binding; Potency, µM (top dose mostly 114 µM), without a hit: top-dose activity change, negative = inhibition, usual class: inhibitors; hit rate 4.4% among 390,000; AID 504339; also: potency is read from the fitted curve at half-maximal effect; % is scaled to controls: 0 for no effect and ±100 for the full control effect; nearly all actives have a fitted effect of over 50% in size
G9a inh: G9a (human) methyltransferase inhibition | Q96KQ7 | G9a H3K9 monomethylation, AlphaScreen, 2 h | Potency, µM (series often up to 102 µM), without a hit: at the top dose activity, negative = inhibition, actives largely listed as inhibitors | hit rate 8.8% among 350,000 | AID 504332; also: potency is read from the fitted curve at half-maximal effect; % is scaled to controls: 0 for no effect and ±100 for the full control effect; nearly all actives have a fitted effect of over 75% in size
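AlphaScreen detection with an anti-monomethyl H3K9 antibody quantified product after a 2 h room-temperature reaction containing 500 nM biotinylated H3K9 peptide, 20 µM SAM and 20 nM enzyme, which had been preincubated 15 min with compound.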
PLK1 PBD block: PLK1 (human) polo-box domain binding inhibition | AID 720504 | hit rate 2.8% among 360,000 | P53350 | Potency, µM, for the others: max response, negative = inhibition, actives largely listed as inhibitors | Plk1 PBD binding of FITC phosphopeptide, fluorescence polarization; also: potency is read from the fitted curve at half-maximal effect; series mostly up to about 57 µM; % is scaled to controls: 0 for no effect and ±100 for the full control effect; nearly all actives have a fitted effect of over 65% in size
PI5P4K alpha inh: blocks human PI5P4K alpha kinase activity; AID 652105; PI5P4Kalpha enzyme, ADP-Glo luminescence, 60 min; hits give low values; hit rate 1.2% among 330,000; max response, %; P48426; active = max response of -50% or lower; inconclusive = between -30% and -50%; inactive = -30% or higher; also: value at the top dose of about 77 µM; % is scaled to controls: 0 for no effect and ±100 for the full control effect
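Enzyme plus substrate dispensed, test compounds pinned in, then ATP (5 microM final) added. After 60 min at RT, ADP-Glo reagent 1 for 45 min and reagent 2 for 30 min preceded luminescence imaging.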
HP1b chromo inh: HP1-beta chromodomain-methylated histone interaction inhibition; AlphaScreen HP1-beta / biotin-H3K9me3 peptide binding; Potency, µM (titrated, usually from 114 µM), for the others: at the top dose activity change, negative = inhibition, actives largely listed as inhibitors; hit rate 0.56% among 390,000; AID 540317; also: potency is read from the fitted curve at half-maximal effect; nearly all actives have a fitted effect of over 70% in size
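HP1-beta protein (50 nM final) preincubated 30 min at room temperature with biotinylated H3(1-18)K9me3 peptide (50 nM) in PBS pH 7.4, 0.01% Tween-20, then compound added for 30 min. AlphaScreen streptavidin donor/nickel chelate acceptor beads (10 ug/mL final), 30 min dark, luminescence read.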
BAZ2B block: inhibitors of human BAZ2B bromodomain. Q9UIF8. AID 504333. hit rate 4.4% among 360,000. Potency, µM (doses to about 114 µM), inactives show at the highest dose activity change, negative = inhibition, hits mostly inhibitors. AlphaScreen BAZ2B-H3K14Ac peptide displacement; also: potency is read from the fitted curve at half-maximal effect; % is scaled to controls: 0 for no effect and ±100 for the full control effect; nearly all actives have a fitted effect of over 60% in size
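AlphaScreen displacement: compounds (up to 110uM) incubated 30 min at room temperature with a preformed 50 nM BAZ2B/50 nM biotinylated H3K14Ac peptide complex in PBS pH 7.4 with Tween-20. Donor and acceptor beads at 10 ug/mL final added, 20 min light-protected before reading.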
Active calls of the source: *; ? = inconclusive; · = not tested or not shown; [ ] = dose if it differs, or a comment. Unless noted, calls follow the shape of the dose curve; as a rule, active = well fitted curve in the direction sought with a large enough effect; inconclusive = small, poorly fitted or top-dose-only effect, or another doubt; inactive = no such curve, though single readings can be large; an effect the other way counts as inactive or inconclusive.

SMILES	JMJD2A Tudor	G9a inh	PLK1 PBD block	PI5P4K alpha inh	HP1b chromo inh	BAZ2B block
CCOC(=O)c1sc(=S)n(-c2cc(F)ccc2F)c1N	?	26.2%[0.501 µM]	?	·	-34.9%	-9.4%
CCOc1ccc(OCC)c(NC(=O)CN2CCN(C(=O)c3ccco3)CC2)c1	-1.5%[11.4 µM]	-7.8%[12.7 µM]	21.2µM*	-10.1	-24.8%	8.2%
O=[N+]([O-])c1ccc(S(=O)(=O)Nc2nnc(C(F)(F)F)s2)cc1	-26.8%	44.7µM*	-16.7%	4.1	36.5%	-29.9%
S=C(NCC1CCCO1)N1CCN(Cc2ccccc2)CC1 (configuration not stated)	0.891µM*	15.8µM*	-9.3%	-3.0	20µM*	20µM*
CCc1nc2ccc(C(=O)NC3CCC(C)CC3)cc2nc1CC (configuration not stated)	?	3.6%	29.9µM*	2.1	24.2%	-2.6%[57.1 µM]
Cc1ccnc(Nc2nc3ccccc3o2)n1	-25.2%	?	0.2%	-16.8	27.1%	5.0%
O=C(c1ccc(NS(=O)(=O)c2ccc(F)cc2)cc1)N1CCCCCC1	-29.2%	-42.4%	-3.7%	0.0	-14.4%	5.0%
O=C(CSc1nc(O)cc(=O)[nH]1)N1c2ccccc2Sc2ccccc21	-30.8%	?	-10.7%	0.8	32.7%	-29.0%
O=C(CSc1ncccn1)NC(=O)Nc1ccc2c(c1)OCCO2	-1.0%	44.7µM*	-2.3%	2.0	46.0%	-15.6%
COc1ccc(F)cc1S(=O)(=O)N1CCc2ccccc2C1	·	·	-2.2%	1.7	·	·
O=C(CCc1nc2ccccc2[nH]1)N1CCc2ccccc2C1	-20.7%	89.1µM*	?	-1.7	13.5%	5.3%
COc1ccccc1C(=O)Nc1nnc(S(=O)(=O)N2CCC(C)CC2)s1	-11.3%	79.4µM*	-10.6%	-4.2	59.4%	-4.0%[57.1 µM]
CCOC(=O)C1OC1C(=O)NC(CC(C)C)C(=O)NCCC(C)C (configuration not stated)	·	32.1%[59 µM]	·	·	·	·
CCc1c2c(nc3ccc4c(c13)OCCO4)-c1nc3ccccc3c(=O)n1C2	-13.1%	·	·	·	10.4%	·
Cc1nc(NC(=O)c2ccc([N+](=O)[O-])cc2Cl)sc1C(=O)N(C)C	?	?	18.9µM*	?	-22.3%	-28.1%
O=C(C1CCN(CCCc2ccccc2)CC1)N1CCCCC1	0.891µM*	20µM*	-9.2%	-7.1	?	?
Cn1c(=NC(=O)COc2ccccc2)sc2ccccc21	-8.7%	?	-8.0%	1.9	32.8%	-31.0%
Cc1cc(C)n(CCNC(=O)c2ccco2)n1	-6.7%	?	-8.1%	0.0	10.0%	-19.5%
Cc1ccn2c(=O)cc(COc3ccc(NC(=O)COc4ccc(C)c(C)c4)cc3)nc2c1	-7.1%	0.6%[59 µM]	·	·	25.1%[57 µM]	-0.6%
CN1CCN(c2nc3cc(N4CCOCC4)ccc3s2)CC1	·	·	-18.0%	-4.2	·	·
CCn1c(CC(=O)Nc2ccc(Cl)cc2)nnc1SCC(=O)N1CCOCC1	-9.0%	47.2%	-0.7%	2.8	39.2%	-15.3%
CCN(CC(=O)Nc1ccc(OC)cc1)C(=O)c1cc(S(=O)(=O)N(C)C)ccc1N1CCCC1	-17.7%	28.6%[12.7 µM]	-7.2%	-2.8	30.4%	21.2%
N#Cc1c(-c2ccccc2)nc(SCC(=O)NC2CCCCC2)[nH]c1=O	-3.4%	-45.6%	-5.2%	?	24.3%	14.3%
COc1ccc(CCNC(=O)c2nnn(CC(=O)Nc3ccccc3)c2N)cc1OC	?	-13.9%[0.0925 µM]	-15.9%	2.3	30.5%	?
COc1cccc2c(=S)c(CCC(C)=O)c(C)[nH]c12	10µM*	1.58µM*	?	-25.5	?	-7.6%
O=C(c1ccccc1Cl)N1CCC(N2CCC(C(=O)N3CCCC3)CC2)CC1	-22.6%	6.4%	?	4.4	14.5%	-6.1%[57.1 µM]
COc1ccc2c(C)cc(N3CCCCCC3)nc2c1	12.6µM*	?	1.7%	-9.8	-19.3%	22.4µM*
COc1ccccc1C(=O)NCCSCc1c(F)cccc1Cl	6.1%	70.8µM*	-8.8%	7.3	38.6%	8.4%
